Screening results deposited in PubChem BioAssay by National Center for Advancing Translational Sciences (NCATS).
Most compounds without a hit are left out; they make up all but 12% or so of the library.
L3MBTL1 block – L3MBTL1 (human) inhibition; 0.66% of 230,000 active; Potency, µM (series often up to 57.1 µM), usual class: inhibitors; AlphaScreen L3MBTL1–H3K9me1 peptide binding; AID 485360; Q9Y468; note: nearly all actives have a fitted effect of over 60% in size
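AlphaScreen proximity signal between nickel-chelate acceptor and streptavidin donor beads (final 10 ug/mL) reports binding of 50 nM L3MBTL1 to 75 nM biotin-H3 K9me1 peptide; complex incubated with compounds 30 min at room temperature; cefsulodin titration as control.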
HP1b binding inh – HP1-beta chromodomain-methylated histone interaction inhibition. P83916. AlphaScreen HP1-beta / biotin-H3K9me3 peptide binding. Potency, µM (highest dose often 114 µM), usual class: inhibitors. 0.56% of 390,000 active. AID 540317; note: nearly all actives have a fitted effect of over 70% in size
Target sequence (P83916 whole entry, looked up): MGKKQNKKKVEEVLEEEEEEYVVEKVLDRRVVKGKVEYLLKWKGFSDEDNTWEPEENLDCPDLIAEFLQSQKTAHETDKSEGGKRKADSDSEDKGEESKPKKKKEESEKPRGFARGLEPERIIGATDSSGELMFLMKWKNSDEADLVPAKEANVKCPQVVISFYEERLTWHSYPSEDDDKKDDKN
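HP1-beta protein (50 nM final) preincubated 30 min at room temperature with biotinylated H3(1-18)K9me3 peptide (50 nM) in PBS pH 7.4, 0.01% Tween-20, then compound added for 30 min. AlphaScreen streptavidin donor/nickel chelate acceptor beads (10 ug/mL final), 30 min dark, luminescence read.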
BAZ2B inh – BAZ2B (human) inhibition; 4.4% of 360,000 active; AID 504333; Q9UIF8; AlphaScreen BAZ2B-H3K14Ac peptide displacement; Potency, µM (top dose mostly 114 µM), hits mostly inhibitors; note: nearly all actives have a fitted effect of over 60% in size
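AlphaScreen luminescence quantifies BAZ2B engagement of H3K14Ac peptide; the protein and biotinylated peptide are both at 50 nM final, buffer PBS pH 7.4 with 0.01% Tween-20, all steps at room temperature.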
G9a block – inhibitors of human histone lysine methyltransferase G9a; AID 504332; G9a H3K9 monomethylation, AlphaScreen, 2 h; Q96KQ7; 8.8% of 350,000 active; Potency, µM (doses to about 102 µM), actives largely listed as inhibitors; note: nearly all actives have a fitted effect of over 75% in size
Target sequence (Q96KQ7 913-1193 limits assumed): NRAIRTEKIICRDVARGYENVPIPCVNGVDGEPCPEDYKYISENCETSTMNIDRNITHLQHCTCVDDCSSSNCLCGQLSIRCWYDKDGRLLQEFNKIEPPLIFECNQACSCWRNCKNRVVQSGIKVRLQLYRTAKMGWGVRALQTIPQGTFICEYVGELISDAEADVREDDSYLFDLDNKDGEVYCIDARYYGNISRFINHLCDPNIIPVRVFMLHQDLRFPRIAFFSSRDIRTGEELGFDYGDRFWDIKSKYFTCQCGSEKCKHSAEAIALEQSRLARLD
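Signal arises when biotinylated H3K9 peptide, once monomethylated, bridges streptavidin donor and antibody-captured acceptor beads. Enzyme at 20 nM was preincubated 15 min with test compounds; peptide 500 nM and SAM 20 uM then reacted for 2 h.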
JMJD2A Tudor – blocks the human JMJD2A Tudor domain. AlphaScreen JMJD2A-Tudor / H3K4me3 peptide binding. O75164. 4.4% of 390,000 active. Potency, µM (highest dose often 114 µM), actives largely listed as inhibitors. AID 504339; note: nearly all actives have a fitted effect of over 50% in size
Sfp inh – inhibitors of Bacillus subtilis Sfp phosphopantetheinyl transferase | 3.5% of 310,000 active | Biochemical Sfp PPTase activity, qHTS | Potency, µM, most hits filed as inhibitors | AID 1490;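 note: the enzyme is Sfp with the accession as filed and its product quenches rhodamine fluorescence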
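Reaction rates are the 30-min fluorescence difference (ex 525, em 598 nm) in wells containing 15 nM Sfp, 5 uM rhodamine-CoA and 12.5 uM BHQ-2-YbbR at pH 7.6 with 10 mM MgCl2.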
Large screens that a line does not name were inactive. Calls come from the whole dose curve; as a rule, active = well fitted curve in the direction sought with a large enough effect; inconclusive = small, poorly fitted or top-dose-only effect, or another doubt; inactive = no such curve, though single readings can be large; an effect the other way counts as inactive or inconclusive.

Cc1ccc(CN(Cc2cccnc2)C(=O)CN2C(=O)COc3ccccc32)o1	G9a block inconclusive, Sfp inh 28.2µM
CCCCCCCCCCCCCCCCCCNC(=O)OCC(COP(=O)([O-])OCC[n+]1ccsc1)OC (stereo not given)	G9a block 21.2µM (no result: L3MBTL1 block, HP1b binding inh, BAZ2B inh, JMJD2A Tudor, Sfp inh)
COc1ccc(-n2c(SCC(=O)NNC(=O)c3ccc(C)cc3)nnc2-c2ccncc2)cc1	none
CC(C)(C)OC(=O)N1CCC(c2c(C(=O)NC3CCCCC3)cnn2-c2cccc(Cl)c2)CC1	none (no result: L3MBTL1 block, Sfp inh)
Cc1[nH]c2ccccc2c1/C=N/Nc1nc(Nc2ccc(F)cc2)nc(N2CCOCC2)n1	L3MBTL1 block inconclusive, BAZ2B inh 50µM, G9a block inconclusive
COc1ccc(NC(=O)c2ccco2)cc1NC(=O)c1cccc(F)c1	none (no result: L3MBTL1 block)
CCCCn1c(N)c(N(CCOC)C(=O)c2cnccn2)c(=O)[nH]c1=O	none (no result: Sfp inh)
CCn1c(CC(C)C)n[nH]c1=S	JMJD2A Tudor inconclusive (no result: G9a block)
NNc1ncnc2c1cnn2-c1ccccc1	BAZ2B inh 28µM, JMJD2A Tudor 50µM, Sfp inh inconclusive (no result: L3MBTL1 block)
Cc1ccccc1NC(=O)CSCC(=O)Nc1ccccc1C	none (no result: L3MBTL1 block)
O=C(CSc1cn[nH]n1)Nc1ccccc1C(=O)O	G9a block 7.9µM, JMJD2A Tudor 79µM (no result: L3MBTL1 block)
COc1cc(/C=C(\C#N)c2nc3ccccc3[nH]2)ccc1OCc1cccc(C(F)(F)F)c1	none (no result: L3MBTL1 block, Sfp inh)
CCCc1cc(SCC(=O)Nc2c(C)n(C)n(-c3ccccc3)c2=O)n2c(nc3ccccc32)c1C#N	G9a block 7.9µM, Sfp inh inconclusive (no result: L3MBTL1 block)
CC(C)Oc1ccccc1C1CC(=O)Nc2cc3c(cc21)OCO3 (stereo not given)	BAZ2B inh inconclusive, G9a block inconclusive, JMJD2A Tudor 56µM
CCCCC[C@H](O)/C=C/[C@@H]1[C@@H](C/C=C\CCCC(=O)OC)[C@@H](O)C[C@H]1O	L3MBTL1 block inconclusive, HP1b binding inh inconclusive, BAZ2B inh 14.1µM, G9a block 39.8µM, JMJD2A Tudor 22.4µM, Sfp inh 25.1µM
Cc1nc2ccc(NC3=NCCCCC3)cc2s1	HP1b binding inh inconclusive, BAZ2B inh inconclusive, G9a block 5.6µM, JMJD2A Tudor 3.5µM, Sfp inh inconclusive
Cc1ccccc1Nc1ncnc2c1cnn2-c1ccccc1	Sfp inh inconclusive
N#Cc1nc(Nc2ccc(-c3ccccc3)cc2)nc(NC2CCCC2)n1	none (no result: L3MBTL1 block, HP1b binding inh, BAZ2B inh, G9a block, Sfp inh)
COc1ccc(/C=N/n2c(C)nc3ccccc3c2=O)cc1	none (no result: L3MBTL1 block)
COc1ccc2nc(N(Cc3ccccc3)C(=O)CCNC(C)=O)sc2c1	G9a block 32µM (no result: L3MBTL1 block)
CC(=O)c1ccc(NC(=O)Nc2sc(NS(=O)(=O)c3ccccc3)nc2C)cc1	BAZ2B inh inconclusive, Sfp inh inconclusive (no result: G9a block)
Cc1ccc(Cl)cc1NC(=O)CCCn1c(=O)c2cccn2c2ccccc21	G9a block inconclusive (no result: L3MBTL1 block, Sfp inh)
CCCCN=C1NN=C(c2cccc([N+](=O)[O-])c2)CS1	BAZ2B inh inconclusive, G9a block 11µM
CCOc1ccc(C(=S)N2CCCC2)cc1	none (no result: L3MBTL1 block)
O=C(CCS(=O)(=O)c1cccc2nsnc12)NC1CCCCC1	G9a block 22µM
CCOC(=O)c1[nH]c(C)c(C(=O)N(CC)CC)c1C	G9a block 79.4µM (no result: L3MBTL1 block)
CCOC(=O)c1c(NC(=O)Cc2cccs2)sc(C)c1C	Sfp inh 20µM (no result: L3MBTL1 block)
O=C(NCCCn1ccnc1)Nc1cccc(Cl)c1	L3MBTL1 block inconclusive, BAZ2B inh 25µM, JMJD2A Tudor 45µM
C#CCOCCOCCOCCNc1nc(N2CCN(C(=O)CCCCCCCCCCNC(=O)[C@H]([C@@H](C)CC)n3cc(CCCCCN)nn3)CC2)nc(N2CCN(C(=O)CCCCCCCCCCNC(=O)[C@@H]([C@H](C)CC)n3cc(CCCCCN)nn3)CC2)n1	BAZ2B inh 50µM (no result: HP1b binding inh, JMJD2A Tudor, Sfp inh)
CCOC(=O)/C=C(\C)Sc1cc(O)c2ccccc2c1O	L3MBTL1 block inconclusive, HP1b binding inh 7.9µM, BAZ2B inh 28µM, G9a block 2.5µM, JMJD2A Tudor 7.9µM, Sfp inh 7.9µM
Cc1ccc(N2C(=O)CC(Sc3ccccc3C(=O)O)C2=O)cc1C (stereo not given)	G9a block 1.58µM, Sfp inh 50.1µM
COc1ccc(N2CCN(c3cc(C)c4ccccc4n3)CC2)cc1	L3MBTL1 block inconclusive, HP1b binding inh inconclusive, BAZ2B inh inconclusive, G9a block 10µM, JMJD2A Tudor inconclusive
CCNc1ncc2nc(CCc3ccccc3)c(=O)n(CCC#N)c2n1	none (no result: L3MBTL1 block, HP1b binding inh, BAZ2B inh, JMJD2A Tudor)
COC(=O)c1ccc2c(=O)n(-c3ccccc3)c(SCN3C(=O)c4ccccc4C3=O)nc2c1	G9a block 28µM
Cn1cccc1Cc1nnc(SCC(=O)NCc2ccco2)n1-c1ccc(F)cc1	BAZ2B inh inconclusive, G9a block inconclusive, JMJD2A Tudor inconclusive
CN(C)c1ccc(N/C=C/C(=O)C(C)(C)C)cc1	BAZ2B inh 40µM, G9a block inconclusive, JMJD2A Tudor 50µM, Sfp inh 50µM (no result: L3MBTL1 block)
C=CC(=O)Nc1cccc(N(C)c2ccnc(Nc3ccc(N4CCN(C)CC4)cc3)n2)c1	HP1b binding inh 50µM, JMJD2A Tudor 14µM (no result: L3MBTL1 block, BAZ2B inh, G9a block, Sfp inh)
Cc1cc(=O)n(Cc2ccccc2)c(O)c1C#N	BAZ2B inh inconclusive
Cc1ccc(CNC(=O)CSCc2cccc(F)c2)cc1	JMJD2A Tudor 50µM (no result: L3MBTL1 block, BAZ2B inh)
CCOc1ccc(NC(=O)Cn2sc3nc(C)cc(C)c3c2=O)cc1	HP1b binding inh 5.62µM, G9a block 0.282µM, JMJD2A Tudor 0.891µM, Sfp inh 2.82µM
CCCOc1ccc(-c2nc(C#N)c(N3CCN(CC)CC3)o2)cc1	HP1b binding inh 50.1µM, BAZ2B inh 39.8µM, G9a block inconclusive, JMJD2A Tudor inconclusive
Cc1cc(C)c(/C=C/c2onc(C)c2S(=O)(=O)N2CCC(C(=O)NCc3ccco3)CC2)c(C)c1	none (no result: L3MBTL1 block, Sfp inh)
CCCn1c(N)c(C(=O)CSc2nc3ncc(Cl)cc3[nH]2)c(=O)n(C)c1=O	none (no result: Sfp inh)
CCC(C)(C)C1CCC2(CC1)NC(=O)N(CC(=O)NC(C)CCc1ccccc1)C2=O (stereo not given)	G9a block inconclusive (no result: Sfp inh)
Cc1ccc(Cl)cc1NC(=O)C(=O)NCCc1sc(-c2ccc(F)cc2)nc1C	none (no result: L3MBTL1 block, Sfp inh)
COc1ccc(NS(=O)(=O)c2ccc(OCC(=O)N3CCOCC3)cc2)cc1	none
COc1ccc(/C(C)=N/NC(=O)Cn2nc([N+](=O)[O-])cc2C)cc1	none (no result: G9a block)
CC(C)n1c(SCC(=O)Nc2nncs2)nnc1-c1ccco1	BAZ2B inh 50µM, JMJD2A Tudor 56µM, Sfp inh 20µM (no result: L3MBTL1 block, G9a block)
Cc1ccccc1OCCN1CCCC1	HP1b binding inh inconclusive, BAZ2B inh 50µM, JMJD2A Tudor 20µM (no result: L3MBTL1 block, G9a block)
Cc1ccc(-n2c(SCc3cc(=O)n4ccsc4n3)nnc2-c2cccnc2)c(C)c1	L3MBTL1 block inconclusive, BAZ2B inh 56.2µM, G9a block inconclusive
CCCn1cc(SCC(=O)Nc2cc(C)on2)c2ccccc21	none (no result: L3MBTL1 block)
